Screens (PubChem)
An excerpt weighted towards active compounds, which were near 19% of everything screened.
IL1B secr inh = blocks inflammasome-driven IL-1 beta release; THP-1 LPS/ATP IL-1B secretion, AlphaLISA, 16 h; hits give low values; activity change, % at 57.5 µM; hit rate 4.7% among 360,000; AID 743279; in the data active = activity change below about -50%; inconclusive = mostly about -30% to -49%
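Secreted IL-1B measured by AlphaLISA bead assay after 16 h compound exposure of THP-1 cells; compounds (final up to 57.5 uM) added 1 h before LPS (250 ng/mL) and ATP (1.25 mM) stimulation; lower signal means less secretion.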
DT40 TDP1 CPT = growth inhibition of DT40 Tdp1-/-;hTDP1 cells with camptothecin (screen for TDP1 inhibitors); chicken DT40 Tdp1-/-;hTDP1 cells + 20 nM CPT, ATP luminescence, 48 h; Potency, µM (doses to about 46.2 µM), without a hit: at the top dose activity change, negative = growth inhibition, most hits filed as inhibitors; hit rate 12% among 420,000; AID 686979; also: potency is read from the fitted curve at half-maximal effect; nearly all actives have a fitted effect of over 55% in size
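Chicken DT40 Tdp1-/- cells stably complemented with human TDP1 were seeded at 400 cells/well in medium containing 20 nM camptothecin, exposed to pin-transferred compounds, and grown at 37 °C for at least 48 hr. Viability was read as ATP luminescence.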
TDP1 cell noCPT = qHTS for Inhibitors of human tyrosyl-DNA phosphodiesterase 1 (TDP1): qHTS in cells in absence of CPT; DT40 Tdp1-/- hTDP1 cells, no CPT, ATP luminescence, 48 h; Potency, µM (titrated, usually from 46.2 µM), for inactives: top-dose activity change, negative = growth inhibition, actives largely listed as inhibitors; hit rate 15% among 420,000; AID 686978, 2013; also: potency is read from the fitted curve at half-maximal effect; nearly all actives have a fitted effect of over 55% in size
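DT40 Tdp1-/-;hTDP1 cells, no CPT (DMSO vehicle only), 400 cells/well; compounds pin-transferred; ≥48 hr, 37 °C; CellTiter-Glo 30 min RT dark, luminescence read.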
HT1080 IDH1KD tx = HT-1080 IDH1 knockdown cell toxicity (counter line); HT-1080 IDH1 knockdown viability, ATP luminescence, 48 h; Potency, µM (series often up to 46.1 µM), without a hit: at the highest dose activity, negative = toxicity, most hits filed as cytotoxic; hit rate 2% among 360,000; AID 686971;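 also: potency is read from the fitted curve at half-maximal effect; 0% = DMSO wells and -100% = cell-free medium wells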
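Cytotoxicity counter-line: IDH1KD HT-1080, 48 h, CellTiter-Glo. Curves classed by r2, magnitude and activity.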
HT1080NT lethal = kills 2HG-producing HT-1080-NT fibrosarcoma cells | Potency, µM (doses to about 46.1 µM), inactives show at the top dose activity, negative = less viability, most hits filed as cytotoxic | HT-1080-NT fibrosarcoma viability, CellTiter-Glo ATP luminescence, 48 h | hit rate 1.6% among 360,000;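 also: NT is the 2HG producing partner of a matched IDH1 knockdown line; potency is read from the fitted curve at half-maximal effect; 0% = DMSO-treated cells and -100% = media-only wells without cells; nearly all actives have a fitted effect of over 55% in size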
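Compounds were tested in concentration-response format on HT-1080-NT cells for 48 hours at 37 degrees C. Cell viability came from CellTiter-Glo luminescence; curves were classified by r2, response magnitude and activity.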
* marks the source's active call; other numbers are inactive results; ? = inconclusive; . = not tested or not shown; [ ] = dose if it differs, or a comment. Unless noted, calls follow the shape of the dose curve; as a rule, active = well fitted curve in the direction sought with a large enough effect; inconclusive = small, poorly fitted or top-dose-only effect, or another doubt; inactive = no such curve, though single readings can be large; an effect the other way counts as inactive or inconclusive. Unless noted, % is scaled to controls: 0 for no effect and ±100 for the full control effect.

SMILES	IL1B secr inh	DT40 TDP1 CPT	TDP1 cell noCPT	HT1080 IDH1KD tx	HT1080NT lethal
COc1ccccc1C(=O)N1CCN(Cc2c[nH]c3ccccc23)CC1	-0.6	14.6µM*	16.4µM*	13.3%	9.6%
CCOc1ccc(N(CC(=O)NC2CCCC2)C(=O)CSc2nnc(COc3ccccc3)o2)cc1	-55.1*	20.6µM*	20.6µM*	-5.6%[9.24 µM]	-17.3%
CCOc1ccc(-c2cc(C(=O)O)c3ccccc3n2)c(OCC)c1	18.2	-11.9%	-19.6%	7.08µM*	14.1µM*
Cn1c(=O)c2c(nc(NCCOc3ccc(C(C)(C)C)cc3)n2C)n(C)c1=O	23.6	1.46µM*	1.84µM*	-5.5%	1.5%
Cc1cc(Oc2ccccc2)nc(-c2ccccc2)n1	10.3	-27.1%	-10.9%	-0.1%	-1.3%
CC(=O)N1c2ccc(S(=O)(=O)NCCC(=O)Nc3ccc(C)c(Cl)c3)cc2CC1C (centres undefined)	88.4	14.6µM*	13µM*	-4.5%	-1.8%
Clc1ccc2c(N3CCCC3)ccnc2c1	-6.8	?	?	-14.2%	-21.5%
Cc1ccc(OCC(=O)Nc2ccc(S(=O)(=O)N(Cc3ccccc3)c3ccccc3)cc2)cc1	.	18.4µM*	4.61µM*	.	.
COc1ccc(N(CC(=O)N/N=C(\C)c2ccc(OC)c(OC)c2)S(=O)(=O)c2ccccc2)cc1	2.1	9.0%	0.5%	?	?
Cc1ccc(Nc2nc3ccccc3[nH]2)nc1	-52.9*	?	16.4µM*	4.8%	-1.2%
CCn1cc(C(=O)N[C@H](C(=O)NCCO)C(C)C)c(=O)c2cc3c(cc21)OCO3	11.8	1.9%	0.4%	-2.9%	0.4%
CCCCc1ccc(NC(=O)COc2cccc3c(=O)n(C)ccc23)cc1	.	13µM*	18.4µM*	.	.
O=C(NCC1CCCO1)c1cccc(S(=O)(=O)N2CCCCC2)c1 (centres undefined)	0.0	-1.9%	-4.3%	0.8%	8.1%
Cc1ccccc1NC(=O)c1c(C)oc2ccc(O)c(CN(C)Cc3ccccc3)c12	.	8.2µM*	6.51µM*	.	.
COc1ccc(NC(=O)CC2C(=O)N(C)C(=S)N2Cc2ccc3c(c2)OCO3)cc1 (centres undefined)	12.0	1.5%	-2.0%	-7.5%	-5.7%
CCOC(=O)C1CCCN(CCC(=O)Nc2ccc(Br)cc2)C1 (centres undefined)	-60.0*	?	?	-19.3%	-2.5%
CCOc1ccc(S(=O)(=O)N2CCOCC2)cc1NC(=O)C1CCC1	17.5	2.9%	7.0%	-0.1%	5.4%
COC(=O)Cc1ccc(N(Cc2ccccc2F)S(=O)(=O)c2ccc(C)cc2)cc1	21.6	20.6µM*	18.4µM*	0.8%	0.5%
O=C(O)C1C2CCC(C2)C1C(=O)NCCc1ccccc1 (centres undefined)	14.3	3.2%	18.1%	-10.9%	-7.0%
CCOc1ccc(C2/C(=C(\O)c3cccc(OC)c3)C(=O)C(=O)N2c2ccccn2)cc1OC (centres undefined)	16.7	-17.0%	-14.1%	-0.5%	0.0%
CCCSc1nc(=O)c2c(n1C)NC(=O)CC2c1cccc(F)c1F (centres undefined)	.	-5.3%	-8.7%	.	.
C=CCn1c(SCCN)nnc1-c1cccc(S(=O)(=O)N2CCOCC2)c1	16.9	-27.5%	?	4.6%	5.6%
CCN1C(=O)c2ccccc2S(=O)c2ccc(C(=O)NCCN(CC(C)C)CC(C)C)cc21 (centres undefined)	?	?	23.1µM*	-0.2%	-6.4%
CCOC(=O)c1cnc2ccc(OCC)cc2c1N1CCN(c2ccccc2OC)CC1	-55.1*	?	11.6µM*	?	?
